Hits are enriched below; roughly 32% of the tested compounds scored in any of these assays.
CYP2C9 inhib: inhibitors of human CYP2C9; P11712; CYP2C9 Supersomes, luciferin-H conversion, luminescence; inhibition, % at 5 µM; actives 20% (n = 96,000); AID 777;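 active = blocking of liver enzyme CYP2C9 beyond about 50% at 5 µM, limit read from the data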
PostGolgi ctrl: yeast control strain growth, post-Golgi counter-screen | AID 738 | inhibition, % at 10 µM | efflux-deficient yeast background strain, growth absorbance A615, 16 h | actives 5% (n = 98,000)
CYP2C19 inhib: blocks human cytochrome P450 2C19. inhibition, % at 5 µM. CYP2C19 Supersomes, luciferin-H EGE luminescence, 30 min. actives 21% (n = 96,000). AID 778;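 active = CYP2C19 inhibition above a set limit at 5 µM in the primary screen, cut at about 50% in these data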
Target sequence (P33261 whole entry, looked up): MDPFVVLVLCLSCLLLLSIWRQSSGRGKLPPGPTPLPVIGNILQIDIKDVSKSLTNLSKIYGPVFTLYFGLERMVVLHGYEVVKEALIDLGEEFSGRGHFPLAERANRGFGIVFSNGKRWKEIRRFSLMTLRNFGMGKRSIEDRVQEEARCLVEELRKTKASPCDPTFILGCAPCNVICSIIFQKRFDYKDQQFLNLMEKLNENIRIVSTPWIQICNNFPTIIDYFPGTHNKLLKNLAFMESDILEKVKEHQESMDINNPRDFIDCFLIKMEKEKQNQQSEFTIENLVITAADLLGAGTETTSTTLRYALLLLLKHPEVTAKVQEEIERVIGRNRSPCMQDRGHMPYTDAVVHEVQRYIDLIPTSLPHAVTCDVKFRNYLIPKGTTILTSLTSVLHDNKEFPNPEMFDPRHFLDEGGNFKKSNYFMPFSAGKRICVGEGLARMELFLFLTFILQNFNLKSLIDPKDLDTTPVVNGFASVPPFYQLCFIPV
CYP2C9 act: increases human cytochrome P450 2C9 activity; recombinant CYP2C9, luciferin-H conversion, luminescence; active compounds read high; factor 1 = untreated enzyme, 0 = blocked; actives 1.4% (n = 96,000); activation factor at 5 µM;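 active = activation factor of 2 or more for CYP2C9 at a 5 µM dose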
PostGolgi yeast: growth inhibition of a yeast mutant, post-Golgi transport screen; post-Golgi transport phenotypic cell assay; inhibition, % at 10 µM; actives 0.9% (n = 98,000); AID 739;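 also: yeast cells grown in 1536-well plates; yeast grown about 18 h at 30C before absorbance read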
CYP2C19 act: cytochrome P450 2C19 (human) activation | activation factor at 5 µM | recombinant CYP2C19, luciferin-H EGE luminescence; active compounds read high; 0 = fully inhibited enzyme, 1 = untreated enzyme | P33261 | 96,000 tested, under 10 active | AID 1025;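 active = activation factor of at least 2 at 5 µM in the primary screen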
Large screens that a line does not name were inactive. Rule as the data show it, unless noted: active = inhibition above about 30%; inactive = the rest.

O=C(NCC(=O)N1CCC(N2CCCCC2)CC1)C1CCCCC1	PostGolgi ctrl 30
C[N+]1(CC(=O)Nc2ccccc2Cl)CCN(C(=O)c2cccs2)CC1	none
Cc1[nH]c(=O)[nH]c(=O)c1S(=O)(=O)N1CCCC(C(=O)N2CCN(c3ccccc3Cl)CC2)C1 (stereo not given)	none
CCOC(=O)c1c(NC(=O)CSc2nnnn2CC)sc(C)c1C	CYP2C9 inhib 52
COCCCNc1nc2ccccc2nc1NS(=O)(=O)c1cccs1	CYP2C9 inhib 94.0
CC(=O)NC1C(=O)Nc2c(C)cc(C)cc21 (stereo not given)	none
CSCCC(NS(=O)(=O)c1ccc(Cl)cc1)C(=O)OCC(=O)NC1CCCCC1 (stereo not given)	none
c1ccc(-c2nc3nonc3nc2-c2ccccc2)cc1	PostGolgi ctrl 31.3, CYP2C19 inhib 66.0
Cc1sc2nc3n(c(=O)c2c1C)NC(=O)CC3	none (no result: CYP2C9 inhib, CYP2C19 inhib, CYP2C9 act, CYP2C19 act)
COc1ccccc1N(CN1CCCC1=O)C(=O)COc1ccccc1	none
c1cc2cn[nH]c2cc1NC1CCCCCC1	CYP2C9 inhib 64, CYP2C19 inhib 99
Cc1ccc(CNCc2cc3c(C(C)(C)C)nn(-c4ccccc4)c3[nH]c2=O)cc1	none
O=C(Cn1c(=O)[nH]c2ccsc2c1=O)N1CCN(c2ccc(F)cc2)CC1	none (no result: CYP2C9 inhib, CYP2C19 inhib, CYP2C9 act, CYP2C19 act)
COc1cc(Br)cc(CN2CCN(C/C=C/c3ccccc3)CC2)c1O	CYP2C19 inhib 60
O=C(COc1ccccc1)NC(NC(=S)Nc1ccccc1C(=O)O)C(Cl)(Cl)Cl (stereo not given)	CYP2C9 inhib 82
CSc1ccc2nnc(-c3cccc(F)c3)n2n1	none
CC(C)OC(=O)CSc1nnc(-c2ccc(O)cc2)n1Cc1ccccc1	CYP2C19 inhib 64.0
COCCCn1c(SCC(=O)NC2CCCC2)nnc1-c1ccco1	none
CCC(=O)Nc1sc(C(=O)OC)c(C)c1C(=O)OC	none
CCCCC(=O)Nc1sc2c(c1C(N)=O)CCC2	CYP2C9 inhib 77
CCN(CC)CCNCc1ccc(-c2ccc(Cl)cc2)o1	none
O=C(Nc1nc(-c2cccc([N+](=O)[O-])c2)cs1)C(c1ccccc1)c1ccccc1	CYP2C9 inhib 74
COc1ccc(N2CC(C(=O)Nc3ccccc3C(=O)NCc3ccco3)CC2=O)cc1 (stereo not given)	CYP2C9 inhib 84, CYP2C19 inhib 66
CCOC(=O)c1c(-c2ccccc2)oc2ccc(OC(C)=O)cc12	PostGolgi ctrl 31.8
COCCCn1c(SCC(=O)OC2CCCCC2)nnc1-c1cccs1	CYP2C19 inhib 84.6
N#CC1=C(N)Oc2n[nH]c(-c3ccccc3)c2C1c1cccnc1 (stereo not given)	none
CSc1nc2ccccc2n1C(=O)NC1CCCCC1	none
CN1CCN(CC(=O)N2c3ccccc3C(C)(c3ccc(Cl)cc3)CC2(C)C)CC1 (stereo not given)	PostGolgi ctrl 39
COc1ccc(Cl)cc1NC(=O)CN(C)C(C)C(=O)NCC1CCCCC1 (stereo not given)	CYP2C19 inhib 99, CYP2C9 act 2.6
O=C(NCc1ccc2c(c1)OCO2)c1ccc(NS(=O)(=O)c2ccc3c(c2)OCCO3)cc1	none (no result: CYP2C9 inhib, CYP2C19 inhib, CYP2C9 act, CYP2C19 act)
CCN(CC)C(=O)CSc1ccccc1N	none
O=C(c1ccc(Cl)s1)N1CCN(c2ccccc2)CC1	none (no result: CYP2C9 inhib, CYP2C19 inhib, CYP2C9 act, CYP2C19 act)
CC(C)c1nc(SCC(=O)N2CCCc3ccccc32)c2c(=O)n(C)c(=O)n(C)c2n1	PostGolgi ctrl 35
OC(COCc1ccccc1)CN1CCCC1 (stereo not given)	none
O=C(O)CSc1nnc(Cc2ccccc2)n1Cc1ccccc1	none
O=C1c2ccccc2C(=O)N1CCCCSc1nc2ccccc2o1	CYP2C9 inhib 66.5, PostGolgi ctrl 30.0, CYP2C19 inhib 80.9
CCCCCC(C)n1[nH]c(=O)c2c(C)cc(C)nc21 (stereo not given)	CYP2C9 inhib 66, CYP2C19 inhib 98
COc1cccc(N=Cc2c(O)n(-c3cccc(C)n3)c(=O)c3ccccc23)c1	CYP2C9 inhib 53.0, CYP2C19 inhib 66.3
c1coc(CN2CN=C(Nc3nc4ccccc4s3)NC2)c1	none
Cc1cc(/C=N/n2cnnc2)c(C)n1-c1ccc(Cl)cc1Cl	CYP2C9 inhib 94.0, PostGolgi ctrl 36.7, CYP2C19 inhib 99.2
COc1ccc(NS(=O)(=O)c2ccc(NC(=O)c3cnn4c(C(F)F)cc(-c5ccc(C)cc5)nc34)cc2)cc1	CYP2C9 inhib 60
CCOC(=O)C1(C(=O)OCC)CC1c1ccccc1 (stereo not given)	none
CCn1c(SCC(=O)N2CCOCC2)nc2oc3c(Cl)cc(Cl)cc3c(=O)c2c1=O	none
CCOc1ccccc1NC(=O)c1ccc(F)c(S(=O)(=O)N2CCC3(CC2)OCCO3)c1	CYP2C9 inhib 58, CYP2C19 inhib 58
CCc1ccc2[nH]c(=O)c(CN(Cc3ccc4c(c3)OCO4)C(=O)c3ccco3)cc2c1	none
Cc1cc(C)nc(-n2nc(C)c(Sc3ccc(F)cc3)c2N)n1	CYP2C9 inhib 65.7, PostGolgi ctrl 51.2, CYP2C19 inhib 79.4
CCOc1cc(C2NC(=O)NC(C)=C2C(=O)OCc2ccccc2)ccc1O (stereo not given)	CYP2C9 inhib 71, CYP2C19 inhib 59
CCC(Sc1nc2cc3c(cc2c(=O)n1Cc1ccco1)OCO3)C(=O)Nc1cccc(OC)c1 (stereo not given)	CYP2C9 inhib 60
CS(=O)(=O)Nc1ccccc1C(=O)NC1CC2CCC1C2 (stereo not given)	none
COC(=O)c1ccccc1S(=O)(=O)N1CCC(c2nc3ccccc3o2)CC1	CYP2C9 inhib 81, CYP2C19 inhib 87
CCCC(=O)c1ccc2c(c1)OCCO2	none
COC(=O)c1cn(NC(=O)c2cccnc2)c(=O)c2ccccc12	none
O=C(Nc1ccc(O)c(-c2nc3ccccc3o2)c1)C1(c2ccccc2)CCCC1	CYP2C9 inhib 87
COc1cccc(CNC(=O)Cn2cc3c(n2)CCCCC3)c1	CYP2C19 inhib 92, CYP2C9 act 2.4
COc1ccc(C2C3=C(CC(C)(C)CC3=O)Nc3c2c(=O)[nH]c2nc(C)nn32)cc1 (stereo not given)	none
Cc1cc(C)cc(NC(=O)Cn2c(=O)oc3cc(S(=O)(=O)N4CC(C)CC(C)C4)ccc32)c1 (stereo not given)	CYP2C9 inhib 56
COc1ccccc1-c1nn2c(C(F)(F)F)nnc2s1	none
COC(=O)Nc1ccccc1C(=O)N1CCCCC1	none
COc1cc2c(C(=O)N3CCN(c4cccc(Cl)c4)CC3)cn(CC(C)C)c(=O)c2cc1OC	CYP2C9 inhib 58
CCOCCOC(=O)c1cccc(NC(=O)OCC)c1	CYP2C9 inhib 63, CYP2C19 inhib 71
O=C(CN(Cc1ccco1)C(=O)c1cccc(Cl)c1)Nc1c(Cl)cc(Cl)cc1Cl	CYP2C9 inhib 62.4, CYP2C19 inhib 50.8
Cc1ccccc1NC1=C(Cl)C(=O)OC1NC(=O)c1ccccc1 (stereo not given)	CYP2C9 inhib 72, CYP2C19 inhib 61
COc1ccc(S(=O)(=O)NC(C)C(=O)Nc2ccccc2C(F)(F)F)cc1 (stereo not given)	none
O=C(COC(=O)C1CCCCC1C(=O)N1CCc2ccccc21)NCc1ccco1 (stereo not given)	CYP2C9 inhib 71.1, CYP2C19 inhib 87.3
Cc1ccc(S(=O)(=O)N2CCOCC2)cc1C(=O)NCc1cn2ccsc2n1	none
Cc1ccc2[nH]c3c(NCCN4CCOCC4)ncnc3c2c1	none
Cc1cc(C)n(/N=C\c2c(O)ccc3ccccc23)c(=O)c1C(N)=O	none

Assay outcomes (PubChem)
